Data from PubChem BioAssay (NCATS).
Results filed as inconclusive are left out. A number with no mark means an inactive call. Activity calls are given as the source filed them. The call rests on the fitted dose curve; in most records, active means well fitted inhibition curve with a large enough effect; inconclusive means small, poorly fitted or top-dose-only effect; inactive means no such curve, though single readings can be large or run the other way.

assay: qHTS Screen of the MIPE 4.0 Collection Against Ewings Sarcoma (TC71) (AID 1259253); settings: TC71 Ewing sarcoma viability, CellTiter-Glo, 48 h; series mostly up to 45.8 µM; viability (% of DMSO): at the top concentration; further: nearly all actives have a fitted effect of over 40% in size;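 on viability (% of DMSO): 100% = DMSO-treated cells and 0% = medium-only wells without cells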
From the text: There is a large unmet medical need for treatments for Ewing sarcoma, a pediatric sarcoma. We sought to identify compounds that inhibited Ewing sarcoma cells in vitro with the goal to then test promising drugs in two drug combinations in vitro to look for synergistic drug combinations. Promising combinations would then proceed to additional validation, including in vivo testing.
Using the NCATS developed oncology compound library called the Mechanism of Interrogation Plate (MIPE), four Ewing sarcoma cell lines were evaluated (TC32, TC71, RDES, EW8). Compounds, in a 12-point titration series, were incubated with cells for 48 hours and the read out was cell viability (CellTiter-Glo from Promega). These initial experiments were used to select appropriate concentrations of each single agent for subsequent two-drug matrix combinations such that the concentrations in the matrices would span both activity and non-activity.
Cells, in the log phase of growth, were seeded in 5 uL of RPMI plus 5% FBS, […] L-glutamine, 100 U/ml penicillin and 100 ug/ml streptomycin into 1536-well solid-bottom white tissue culture treated Greiner Bio One Plates (789173-F) using a MultiDrop Combi (Thermofisher Scientific) dispenser and a small sterile cassette. One column was media alone to be used as a :"no cells" control. The plates were then covered with sterilized stainless steel gasketed lids from Kalypsys. After allowing cells to attach for 4 hours, 23 nL of test compound or control (negative control DMSO and positive control 9.2 uM Bortezomib-final) were added from a 1536-well polypropylene compound source plate to each well using a 1536 head pin tool from Kalypsys. Cells were then incubated for 48 hours at 37C, 95% relative humidity and 5% CO2. After 48 hours, plates were removed from the incubator and 3 uL of CellTiter-Glo (Promega) was added using an Aurora Flying Reagent Dispenser Bioraptor. Plates were incubated at room temperature for 10 minutes prior to reading the luminescence on the Viewlux (PerkinElmer). The relative luciferase units are used to calculate the percent activity using the activity of DMSO in the cells and no cells columns for normalization of no inhibition and full inhibition respectively.
Potency means the concentration at half of the fitted maximal effect.

| Compound | Potency | viability (% of DMSO) [%] |
| --- | --- | --- |
| O=c1cc(N2CCOCC2)oc2c(-c3cccc4c3sc3ccccc34)cccc12 | 10.5 µM (active) | – |
| CO[C@H]1C(=O)[C@]2(C)[C@@H](OC)C[C@H]3OC[C@@]3(OC(C)=O)[C@H]2[C@H](OC(=O)c2ccccc2)[C@]2(O)C[C@H](OC(=O)[C@H](O)[C@@H](NC(=O)OC(C)(C)C)c3ccccc3)C(C)=C1C2(C)C | – | 15 |
| NC1CCC(Nc2nc(Nc3ccc(C(=O)N4CCCCC4)cc3)c3ncn(-c4cccc(F)c4)c3n2)CC1 (stereo not given) | – | 118 |
| CCn1cc(C(=O)O)c(=O)c2ccc(C)nc21 | – | 129 |
| O=C1C(Cl)=C(NCCN2CCOCC2)C(=O)c2ncccc21 | 6.62 µM (active) | – |
| Cn1cc(C=C2C(=O)Nc3cccnc32)c2ccccc21 | – | 100 |
| O=c1c(-c2ccc(O)cc2)coc2cc(O[C@@H]3O[C@H](CO)[C@H](O)[C@H](O)[C@H]3O)ccc12 | – | 108 |
| NC[C@@H]1O[C@@H](O[C@H]2[C@@H](O)[C@H](O[C@@H]3[C@@H](O)[C@@H](N)C[C@H](N)[C@H]3O[C@H]3O[C@H](CN)[C@@H](O)[C@@H](O)[C@H]3N)O[C@H]2CO)[C@H](N)[C@@H](O)[C@@H]1O | – | 96.1 |
| COc1cc2nc(-c3ccc(N4CCN(C)CC4)cc3)nc(NCCN3CCOCC3)c2cc1OC | 0.132 µM (active) | – |
| O=C(O)c1ccccc1C(=O)Nc1ccc(-c2ccccc2)cc1 | – | 115 |
| Nc1nc(F)nc2c1ncn2[C@@H]1O[C@H](COP(=O)(O)O)[C@@H](O)[C@H]1O | 14.8 µM (active) | – |
| CC[C@@]1(O)C[C@H](O[C@H]2C[C@H](N(C)C)[C@H](O[C@H]3C[C@H](O)[C@H](O[C@H]4CCC(=O)[C@H](C)O4)[C@H](C)O3)[C@H](C)O2)c2c(cc3c(c2O)C(=O)c2c(O)cccc2C3=O)[C@@H]1C(=O)OC | 0.187 µM (active) | – |
| Cc1c(O)cccc1C(=O)N[C@@H](CSc1ccccc1)[C@H](O)CN1C[C@H]2CCCC[C@@H]2C[C@@H]1C(=O)NC(C)(C)C | 20.9 µM (active) | – |
| C[C@H]1[C@H](NC(=O)C(=NOC(C)(C)C(=O)O)c2csc(N)n2)C(=O)N1S(=O)(=O)O | – | 109 |
| Cc1ccn(-c2ccc(-c3ncco3)cc2)c(=O)c1-c1ccc2nc(N)ncc2c1 | 16.6 µM (active) | – |
| CC(=O)N(C)C1(c2ccccc2)CCN(CCC[C@]2(c3ccc(Cl)c(Cl)c3)CCCN(C(=O)c3ccccc3)C2)CC1 | 20.9 µM (active) | – |
| O=C(O)C=Cc1ccc(O)c(O)c1 | 18.7 µM (active) | – |
| CCOC(=O)O[C@]1(C(=O)OCCl)CC[C@@H]2[C@H]3CCC4=CC(=O)C=C[C@]4(C)[C@@H]3[C@@H](O)C[C@@]21C | – | 99.6 |
| COc1ccc2c3c1OC1C[C@@H](O)C=C[C@@]31CCN(C)C2 (stereo not given in full) | 20.9 µM (active) | – |
| CCc1ccc(C=C2SC(=S)NC2=O)cc1 | – | 102 |

| Compound | Potency | viability (% of DMSO) [%] |
| --- | --- | --- |
| CCc1ccc(OCc2ccccc2C(=O)Nc2ccc3nc(C)cc(N)c3c2)cc1 | 7.43 µM (active) | – |
| Cc1ccc(C(=O)Nc2cccc(C(F)(F)F)c2)cc1Nc1nc(-c2cccnc2)nc2c1cnn2C | 18.7 µM (active) | – |
| COc1ccc(Cc2ccc(NC(N)=O)cc2)cc1-c1cccc(Cl)c1 | 18.7 µM (active) | – |
| CC(C)=CC[C@@H](O)C1=CC(=O)c2c(O)ccc(O)c2C1=O | 2.35 µM (active) | – |
| CCOC(=O)C1=C(N)Oc2ccc(Br)cc2C1C(C#N)C(=O)OCC (stereo not given) | 23.5 µM (active) | – |
| O=C(CCc1ccc(O)cc1)c1c(O)cc(O)cc1O[C@@H]1O[C@H](CO)[C@H](O)[C@H](O)[C@H]1O | – | 119 |
| COc1ccc(-c2coc3cc(O)ccc3c2=O)cc1 | – | 126 |
| O=C(NCc1ccncc1)C12C[C@H]3C[C@@H](C1)CC(c1ccc(Cl)cc1)(C3)C2 | 26.4 µM (active) | – |
| CO[C@H]1C=CO[C@@]2(C)Oc3c(C)c(O)c4c(O)c(c5c(c4c3C2=O)NC2(CCN(CC(C)C)CC2)N=5)=NC(=O)C(C)=CC=C[C@H](C)[C@H](O)[C@@H](C)[C@@H](O)[C@@H](C)[C@H](OC(C)=O)[C@H]1C | – | 104 |
| COc1ccc(-c2cc(=O)c3c(O)cc(O)cc3o2)cc1O | 9.35 µM (active) | – |
| CC1CCC(C(=O)N(c2cc(C#CC(C)(C)C)sc2C(=O)O)C2CCC(O)CC2)CC1 (stereo not given) | 26.4 µM (active) | – |
| CO[C@H]1C=CC=C(C)C(=O)NC2=CC(=O)C(NCCN(C)C)=C(C[C@@H](C)C[C@H](OC)[C@@H](O)[C@@H](C)C=C(C)[C@@H]1OC(N)=O)C2=O | 0.235 µM (active) | – |
| CC[C@]1(O)C[C@@H]2CN(CCc3c([nH]c4ccccc34)[C@@](C(=O)OC)(c3cc4c(cc3OC)N(C=O)[C@@H]3C45CCN4CC=C[C@](CC)([C@H]45)[C@@H](OC(C)=O)[C@]3(O)C(=O)OC)C2)C1 (stereo not given in full) | 20.9 µM (active) | – |
| CN(C)C1CCN(C(=O)c2ccc(NC(=O)Nc3nc(N4CCOCC4)nc(N4CCOCC4)n3)cc2)CC1 | 0.0743 µM (active) | – |
| CCCCCN(C)CCC(O)(P(=O)(O)O)P(=O)(O)O | – | 126 |
| C[C@]12CC[C@@H]3c4ccc(O)cc4C[C@@H](CCCCCCCCCS(=O)CCCC(F)(F)C(F)(F)F)[C@H]3[C@H]1CC[C@H]2O (stereo not given in full) | 14.8 µM (active) | – |
| Cc1ccc(/C=N/NC(=O)c2ccccc2Oc2ccccc2)o1 | 20.9 µM (active) | – |
| CC#CCn1c(N2CCC[C@@H](N)C2)nc2c1c(=O)n(Cc1nc(C)c3ccccc3n1)c(=O)n2C | 26.4 µM (active) | – |
| CC(C)(Cc1ccc2ccccc2c1)NC[C@@H](O)COc1cccc(Cl)c1C#N | 16.6 µM (active) | – |
| CC(=Cc1ccccc1)C=C1SC(=S)N(CC(=O)O)C1=O | – | 123 |
